Laboratory results published in PubChem BioAssay AID1789 (The Scripps Research Institute Molecular Screening Center, 2009).
About 2,700 (0.93%) of roughly 290,000 compounds were called active. This is one part of a sample in which actives are shown more often than they occur. A number with no mark means an inactive call.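 How the source made its calls: active means inhibition above the screen-wide mean plus 3 SD, computed separately per campaign (cut at about 16% in these data); inactive means the rest.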

What follows are molecules tested on Heat shock protein HSP 90 (rabbit reticulocyte lysate; luciferase refolding) (assay: HSP90 inhibitors, primary screen, cell lysate, luminescence (AID 1789;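 further: 0% = DMSO wells and 100% = 60 µM geldanamycin wells; inhibitors lower the luminescence because luciferase stays unfolded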)). Details: 3 h, at 5.6 µM, hits give high values.

**Q.** How did the inhibition turn out when `Cc1ccc(-n2cc3ccc([N+](=O)[O-])cc3n2)cc1` was run?
**A.** 9.46%

**Q.** With `COc1ccc(Nc2ncnc3ccc(Br)cc23)c(OC)c1` as the molecule, how does the inhibition read?
**A.** 35.7% (active)

**Q.** How did the inhibition turn out when `C[n+]1cc(-c2ccccc2)oc1-c1ccccc1` was run?
**A.** 0.81%

**Q.** For `CCCCCc1ccc(-c2ccc(OCC)cc2)nc1`, which inhibition is on record?
**A.** 0.91%

**Q.** `Cc1ccc(Nc2nc(-c3ccc(O)cc3O)cs2)nc1` was tested. Which inhibition did it give?
**A.** 28.1% (active)

**Q.** With `O=C(CSc1cccc[n+]1[O-])c1ccc(-c2ccccc2)cc1` as the molecule, how does the inhibition read?
**A.** -3.2%

**Q.** Which inhibition does the source give for `N#C[C@]1(S(=O)(=O)c2ccccc2)C[C@@H]2ON=C(c3cccc(Br)c3)[C@@H]2C1` here?
**A.** 0.82%

**Q.** Which inhibition does the source give for `Cc1nn(CC(=O)Nc2ccc(F)cc2)c(=O)c2ccccc12` here?
**A.** 31.8% (active)

**Q.** Which inhibition does the source give for `CC(CC(=O)Nc1ccc(F)cc1F)S(=O)(=O)c1ccc2c(c1)NC(=O)CO2` (centres undefined) here?
**A.** -2.21%

**Q.** `CNC(=S)N/N=C/c1ccc(N2CCOCC2)s1` was tested. Which inhibition did it give?
**A.** 5.17%

**Q.** For `CCCCC(=O)Nc1nc(C)c(-c2csc(Nc3ccc(Cl)cc3)n2)s1`, which inhibition is on record?
**A.** 16.9% (active)

**Q.** With `O=C(/C=C/c1ccc2c(c1)OCO2)NCc1cn2cc(Cl)ccc2n1` as the molecule, how does the inhibition read?
**A.** -0.84%

**Q.** Which inhibition does the source give for `CCN(CCCNC(=O)CCn1c(=O)[nH]c2ccsc2c1=O)c1ccccc1` here?
**A.** 0.39%

**Q.** How did the inhibition turn out when `COc1ccccc1CNC(=O)[C@@H]1CCCN1C(=O)[C@@H]1Cc2ccccc2CN1C(=O)OC(C)(C)C` was run?
**A.** 0.82%

**Q.** For `O=C(c1cccc(Br)c1)N1CCN(C2=NS(=O)(=O)c3ccccc32)CC1`, which inhibition is on record?
**A.** -0.31%

**Q.** Which inhibition does the source give for `c1c2c(cc3sc(N4CCCCC4)nc13)OCCO2` here?
**A.** 56.8% (active)

**Q.** For `C/C(=N/NC(=O)c1ccc(Br)o1)c1ccc(C)o1`, which inhibition is on record?
**A.** 1.47%

**Q.** How did the inhibition turn out when `COc1ccc(N2CCN(C(=O)c3cn(C)c4ccc(S(=O)(=O)N5CCOCC5)cc4c3=O)CC2)cc1` was run?
**A.** -3.81%

**Q.** How did the inhibition turn out when `Cc1cc(C)n2nc(SCC(=O)NC(=O)NCc3ccco3)nc2n1` was run?
**A.** 0.53%

**Q.** With `O=C(NCCc1ccccn1)c1ccc(COc2ccccc2)o1` as the molecule, how does the inhibition read?
**A.** 9%

**Q.** How did the inhibition turn out when `CCOc1cc(C2/C(=C(/O)c3ccc(S(=O)(=O)N4CCCCC4)cc3)C(=O)C(=O)N2CCOC)ccc1O` (centres undefined) was run?
**A.** -4.72%

**Q.** For `Cc1c(C(=O)N/N=C/c2ccccc2)[nH]c2c([N+](=O)[O-])cccc12`, which inhibition is on record?
**A.** 3.21%

**Q.** Which inhibition does the source give for `O=C(Nc1nnc(C2CC2)s1)c1ccccn1` here?
**A.** 16%

**Q.** With `CCc1ccccc1NC(=O)[C@@H]1CCC(=O)N1C1OC(=O)c2c1ccc(OC)c2OC` (some centres undefined) as the molecule, how does the inhibition read?
**A.** -1.1%

**Q.** With `CC(C)c1nc2ccc(C(=O)O)cc2[nH]1` as the molecule, how does the inhibition read?
**A.** 37.9% (active)

**Q.** For `CCOC(=O)c1sc(NC(=O)c2sc(C)nc2C)nc1C`, which inhibition is on record?
**A.** 9.21%

**Q.** `O=C(Cn1nc(C(=O)O)c2ccccc2c1=O)Nc1ccc(F)cc1` was tested. Which inhibition did it give?
**A.** 0.16%

**Q.** `CCOC(=O)CSc1nc(N2CCOCC2)c2c(c1C#N)CC(C(C)C)OC2` (centres undefined) was tested. Which inhibition did it give?
**A.** 0.22%

**Q.** How did the inhibition turn out when `COc1cc2c(C(=O)O)c(C)n(C)c2c2ccccc12` was run?
**A.** 1.04%
